Bioassay records deposited in PubChem BioAssay by National Center for Advancing Translational Sciences (NCATS).
Only some compounds are listed: those with a hit (about 8% of all), similar ones and a draw of the others.
HT1080-NT tox: qHTS for induction of synthetic lethality in tumor cells producing 2HG: qHTS for the HT-1080-NT fibrosarcoma cell line | HT-1080-NT fibrosarcoma viability, CellTiter-Glo ATP luminescence, 48 h | AID 686970, 2013 | Potency, µM (titrated, usually from 46.1 µM), for inactives: top-dose activity, negative = less viability, hits mostly cytotoxic | actives 1.6% (n = 360,000);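 also: NT is the 2HG producing partner of a matched IDH1 knockdown line; 0% = DMSO-treated cells and -100% = media-only wells without cells; nearly all actives have a fitted effect of over 55% in size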
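Luminescent CellTiter-Glo readout after 48 hours of compound exposure at 37 degrees C defined viability of HT-1080-NT cells. Activity was normalized to DMSO wells and cell-free media wells; concentration-response curves were fitted and assigned curve classes.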
SW480 rerep: A quantitative high throughput screen for small molecules that induce DNA re-replication in SW480 colon adenocarcinoma cells; SW480 DNA re-replication, Hoechst DNA content imaging, 48 h; Potency, µM (doses to about 46.1 µM), for inactives: at the top dose re-replication activation, actives largely listed as activators; actives 1.8% (n = 340,000); AID 624297, 2012; also: % of control where 0% means no effect; nearly all actives have a fitted effect of over 55% in size
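Hoechst fluorescence of nuclei (405 nm excitation, 500-530 nm emission) measured by plate-scanning imager after 48 hr compound exposure at 37 C; re-replication scored as increased number of nuclei with elevated intensity.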
MCF10A rerep: A quantitative high throughput screen for small molecules that induce DNA re-replication in MCF 10a normal breast cells. MCF 10A DNA re-replication, Hoechst nuclear intensity, 48 h. Potency, µM (doses to about 46.1 µM), without a hit: at the highest dose activity, positive = re-replication, usual class: activators. actives 2.9% (n = 350,000). AID 624296, 2012; also: % of control where 0% means no effect; nearly all actives have a fitted effect of over 50% in size
KB-V1 MDR tox: qHTS assay for MDR1-selective chemotherapeutics: Primary screen using the drug-selected MDR subline cells KB-V1 | Potency, µM (doses to about 46.1 µM), usual class: cytotoxic | actives 3.4% (n = 400,000) | KB-V1 MDR cells viability, CellTiter-Glo, 72 h; also: % is scaled to controls: 0 for no effect and ±100 for the full control effect; nearly all actives have a fitted effect of over 60% in size
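Following 72 h at 37 degrees C with compound, KB-V1 cell viability was read by CellTiter-Glo luminescence, medium being phenol-red-free DMEM plus 10% FBS; concentration-response parameters came from normalized, curve-fitted qHTS data.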
KB-3-1 tox: qHTS assay for MDR1-selective chemotherapeutics: Primary screen using the parental adenocarcinoma cell KB-3-1; KB-3-1 viability, CellTiter-Glo ATP luminescence, 72 h; Potency, µM (titrated, usually from 46.1 µM), actives largely listed as cytotoxic; actives 1.4% (n = 400,000); AID 1347075, 2019; also: % is scaled to controls: 0 for no effect and ±100 for the full control effect; nearly all actives have a fitted effect of over 60% in size
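Multi-concentration cytotoxicity screen in KB-3-1 cells grown in DMEM lacking phenol red with 10% FBS. After 72 h at 37 °C with compound, ATP-dependent luminescence was recorded.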
HT1080 IDH1KD tx: qHTS for induction of synthetic lethality in tumor cells producing 2HG: qHTS for the HT-1080-IDH1KD cell line | actives 2% (n = 360,000) | HT-1080 IDH1 knockdown viability, ATP luminescence, 48 h | Potency, µM (series often up to 46.1 µM), for inactives: at the top dose activity, negative = toxicity, most hits filed as cytotoxic | AID 686971, 2013;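 also: 0% = DMSO wells and -100% = cell-free medium wells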
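CellTiter-Glo luminescence after 48 h compound exposure at 37 degrees C of IDH1-knockdown HT-1080 cells in 5% FBS RPMI. %Activity scaled between DMSO wells and cell-free media wells, with curves fitted and assigned curve classes.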
* marks the source's active call; other numbers are inactive results; i = inactive; ? = inconclusive; · = no result shown; ! = a repeat was not active; [ ] = dose if it differs, or a comment. Calls follow the shape of the dose curve; as a rule, active = well fitted curve in the direction sought with a large enough effect; inconclusive = small, poorly fitted or top-dose-only effect, or another doubt; inactive = no such curve, though single readings can be large; an effect the other way counts as inactive or inconclusive. Potency is read from the fitted curve at half-maximal effect.

SMILES | HT1080-NT tox | SW480 rerep | MCF10A rerep | KB-V1 MDR tox | KB-3-1 tox | HT1080 IDH1KD tx
C[C@H](NC(=O)OC(C)(C)C)C(=O)c1ccco1 | · | · | · | i | i | ·
N=c1c2c(-c3ccccc3)c(-c3ccccc3)n(Cc3ccco3)c2ncn1CCCn1ccnc1 | ? | ? | ? | 16µM* | ? | ?
CCc1ccc(CNC(=O)c2cnc3sc4cc(OC)ccc4n3c2=O)cc1 | · | · | · | i | i | ·
COCCOC(=O)C1=C(C)N(Cc2ccccc2)C(=O)NC1c1ccc(OC)cc1 (stereo not given) | -17% | 8% | ? | 13µM* | i | -10%
CCc1ccc(NC(=O)Cn2cccc2)cc1 | 21% | -1% | 11% | i | i | 21%
CCc1nn(CC(=O)N2CCN(Cc3ccc4c(c3)OCO4)CC2)c(=O)c2cc3occc3n12 | -2% | 16% | 0% | 18µM* | i | -20%
CCOc1cc2c3c(c1)C1(Nc4ccccc4S1)C(=O)N3C(C)(C)CC2C (stereo not given) | ? | ? | 21µM* | i | i | ?
CCC(=NCCc1c(C)[nH]c2ccc(C)cc12)C1=C(O)CC(c2ccccc2)CC1=O (stereo not given) | ? | 2.6µM* | ? | i | 0.73µM* | 1.3µM*
COc1ccc(Nc2nc(N)c([N+](=O)[O-])c(NC3CCCCC3)n2)cc1 | 16µM* | ? | 16µM* | ? | i | ?
CCOC(=O)Cc1nc2ccccc2[nH]1 | 18% | 2µM* | 5µM* | i | i | 1%
O=C(C1CCCCN1S(=O)(=O)c1ccccc1)N1CCN(Cc2ccccc2)CC1 (stereo not given) | 3% | 3% | -2% | i | ? | -5%
CCOC(=O)Cc1csc(NC(=O)C(C)c2ccc([N+](=O)[O-])cc2)n1 (stereo not given) | 7% | -23% | 1% | i | i | 2%
COc1ccc(NC(=O)C2Cc3c(-c4ccc5c(c4)OCO5)ccnc3O2)cc1 (stereo not given) | ? | · | · | ? | 9.2µM* | ?
COc1cc(CCC(=O)OCC(=O)Nc2sccc2C(N)=O)cc(OC)c1OC | -7% | 16µM* | -20% | i | i | -11%
Cc1ccc(S(=O)(=O)N2CCCOC2CNC(=O)C(=O)NCCC2=CCCCC2)cc1 (stereo not given) | -5% | 4% | 8% | 2.9µM* | ? | -19%
O=C(Cn1cnc2nc3c(cc2c1=O)CCCC3)N1CCN(c2ccccc2)CC1 | · | · | · | ? | i | ·
COc1cc(/C=C/C(=O)CC(=O)/C=C/c2ccc(O)c(OC)c2)ccc1O | ? | 12µM*! | 26µM*! | i | ? | 2.6µM*
OC(CN1c2ccccc2Sc2ccccc21)Cn1nnc2ccccc21 (stereo not given) | -16% | 16% | ? | 16µM* | ? | ?
Cc1ccc(CN2[C@H](C)[C@H](c3ccccc3)OCCS2(=O)=O)cc1 | · | · | · | 16µM* | 23µM* | ·
Cc1ccc(C(=O)Nc2ccc(N3CCN(S(C)(=O)=O)CC3)cc2)cc1C | -4% | 16µM* | ? | i | i | -9%
O=C(Nc1ccccc1)OC[C@H](CN1CCCCC1)OC(=O)Nc1ccccc1 | · | 2%[20.6 µM] | -2%[20.6 µM] | · | · | ·
Oc1c(N=NC(=S)Nc2ccccc2F)c2ccccc2n1Cc1ccccc1 | -1% | 1% | ? | i | ? | -5%
Cc1ccc(N/N=C/c2cccnc2)cc1 | ? | 0% | ? | 21µM* | ? | 8.2µM*
O=[N+]([O-])c1ccc(N2CCN(Cc3ccccc3)CC2)c2c1no[n+]2[O-] | 23µM* | · | · | 6.5µM* | 2.1µM* | 15µM*
O=C(c1ccccc1Cl)N1c2ncnn2C2(CCCCC2)[C@@H]2CCCC[C@@H]21 | · | · | · | i | i | ·
SMILES | HT1080-NT tox | SW480 rerep | MCF10A rerep | KB-V1 MDR tox | KB-3-1 tox | HT1080 IDH1KD tx
Clc1ccccc1-c1nc2nc3ccccc3nc2n1-c1ccc2c(c1)OCO2 | 4% | 2% | ? | 9.2µM* | i | 0%
O=C(O)C1CCN(C(=O)CSc2nc3cc(Cl)ccc3c(=O)n2Cc2ccccc2)CC1 | -2% | -7% | 11% | i | i | -20%
O=C(COc1ccccc1)Nc1ccc2[nH]c(=O)[nH]c2c1 | 14% | -2% | 1% | i | i | -2%
CCCCNC(=O)CO/N=C(\C)c1cc2ccccc2o1 | 5% | 17% | 25% | 16µM* | i | 5%
Cc1ccc2nc(Cl)c3cc(C(=O)NCCCN4CCCC4)sc3c2c1 | 18µM* | ? | ? | i | ? | ?
O=C(NC(=S)Nc1ccc(CN2CCCCC2)cc1)c1cccc(OCc2ccccc2)c1 | ? | 3% | 23µM* | ? | i | 21µM*
O=c1cc(/C=C/c2ccc([N+](=O)[O-])cc2)c2ccccc2[nH]1 | · | · | · | i | i | ·
Cn1c(SCC(=O)NC2CC2)nnc1-c1ccc(Cl)cc1 | 11% | -5% | 12% | i | i | -2%
C/C(=N\NC(=O)c1cccc(S(=O)(=O)Nc2ccc(C)cc2C)c1)c1ccncc1 | -1% | -5% | 0% | i | i | -1%
COc1cccc(NC(=O)CSc2nccn2Cc2ccc3c(c2)OCO3)c1 | · | · | · | i | i | ·
Cc1ccc(NC(=O)c2nc(S(=O)(=O)Cc3ccccc3F)ncc2Cl)cc1 | · | · | · | ? | i | ·
Cc1ccc2nc(Cl)c(/C=C/C(=O)c3ccco3)cc2c1 | ? | -3% | ? | i | ? | -20%
Cc1cc(C(=O)N/N=C/c2ccc(C)o2)c2ccccc2n1 | 3.3µM* | 5.8µM* | 1.8µM* | ? | 1.3µM* | ?
O=C(NCC(c1ccc2c(c1)OCO2)N1CCOCC1)c1ccccc1F (stereo not given) | · | · | · | i | i | ·
Cc1ccc2c(c1C)-c1c(ccc(C)c1C)C(=O)C2=O | 5.8µM* | 3.3µM* | 4.1µM* | 0.65µM* | 3.3µM* | 10µM*
CC1CCCN(Cc2nc(Cc3ccccc3Cl)no2)C1 (stereo not given) | 0% | -1% | 6% | i | ? | 1%
COc1ccc(/C=N/NC(=O)Cn2cnc3ccccc3c2=O)cc1 | 5% | -2% | ? | 3.3µM* | i | 4%
